According to PubChem BioAssay AID485313 (National Center for Advancing Translational Sciences (NCATS), 2010):
The campaign covered roughly 320,000 compounds. About 7,600 (2.4%) were called active. Roughly 3% stayed inconclusive and do not appear here. Calls come from the whole dose curve; as a rule, active = well fitted activation curve with a large enough effect; inconclusive = small, poorly fitted or top-dose-only effect; inactive = no such curve, though single readings can be large or run the other way. The entries come from a sample that favours actives as a whole. Entries that show only a call come without a potency.

Assay: qHTS Assay for NPC1 Promoter Activators; note: nearly all actives have a fitted effect of over 60% in size;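 for activation: reporter is driven by a mutant NPC1 promoter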
Conditions: Huh7 NPC1 promoter luciferase reporter, 24 h; series mostly up to 9.22 µM
How it was run: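 Quantitative HTS used a cell-based reporter: Huh7 cells stably bearing the NPC1 promoter upstream of luciferase were treated with compounds for 24 h, and promoter activation was read as luminescence.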
Potency is the fitted concentration of half-maximal effect.

Row | SMILES | Potency
1 | COc1ccc(-c2cc(C(=O)NCCCN3CCOCC3)no2)cc1 | inactive
2 | Cn1c(=NC(=O)c2cnccn2)sc2ccccc21 | 2000 nM (active)
3 | O=C(NCC#CCSc1nnc(-c2cccc3ccccc23)o1)c1cccs1 | inactive
4 | Cc1cc(NC(=O)COc2ccc([N+](=O)[O-])cc2)no1 | inactive
5 | CCN(CC)S(=O)(=O)c1ccc2[nH]c(=O)cc(C(=O)N(C)C3CCS(=O)(=O)C3)c2c1 (stereo not drawn) | inactive
6 | Cc1cc(F)ccc1S(=O)(=O)Nc1ccc(C(=O)N(C)Cc2ccco2)cc1 | inactive
7 | COc1cc(OC)cc(C(=O)NCC(=O)N2CCCCCCC2)c1 | inactive
8 | Cc1ccc(S(=O)(=O)N(C)C)cc1NC(=O)CN1c2cccc3cccc(c23)S1(=O)=O | inactive
9 | CC(=O)c1ccc(N2CCN(C(=O)c3ccc(Cl)c(S(=O)(=O)NC4CC4)c3)CC2)c(F)c1 | inactive
10 | O=C(Nc1ccccc1N1CCN(C(=O)c2ccccc2)CC1)c1ccc2c(c1)OCO2 | inactive
11 | CCCc1ccc(C(=O)COC(=O)CN2C(=O)NC3(CCCCC3C)C2=O)cc1 (stereo not drawn) | inactive
12 | CCOc1nnc(C)c2c(C)n(-c3cccc(Cl)c3)nc12 | inactive
13 | COc1ccccc1OCCNC(=O)C(CCSC)NC(=O)COc1ccccc1 (stereo not drawn) | inactive
14 | O=C(NCCOc1ccccc1)c1ccccc1 | 631 nM (active)
15 | Cc1ccc(C(CC(=O)O)NC(=O)c2ccc(S(=O)(=O)N3CCCC3)cc2)cc1 (stereo not drawn) | inactive
16 | N#Cc1ccc(C2N=C(c3ccccc3)NO2)cc1 (stereo not drawn) | 1260 nM (active)
17 | Cc1cccc(S(=O)(=O)CC(=O)Nc2nc(-c3ccccc3)cs2)c1 | inactive
18 | Cc1ccc2[nH]cc(CCCN3C(=O)c4ccccc4C3=O)c2c1 | inactive
19 | O=C(NCCCN1CCOCC1)c1cc(-c2cccc(O)c2)on1 | inactive
20 | OCCCN1c2ccccc2Nc2nnc(-c3ccccc3)cc21 | 2240 nM (active)
21 | Cc1ccc(C)c(OCC(=O)NNC(=O)C2CCC2)c1 | inactive
22 | CN(C(=O)COC(=O)CCCc1c[nH]c2ccccc12)c1c(N)n(Cc2ccccc2)c(=O)[nH]c1=O | inactive

Row | SMILES | Potency
23 | O=C(CCNC(=O)c1ccccc1Cl)NCc1ccco1 | inactive
24 | O=C(CNS(=O)(=O)c1ccc2c(c1)OCCCO2)N1CCN(c2ccc(F)cc2)CC1 | inactive
25 | Cc1ccc(C(=O)Nc2ccc(NC(=O)c3cccs3)cc2)c(C)c1 | inactive
26 | CC(C)c1ccc(NC(=O)COC(=O)c2ccc(CN3CCCC3=O)cc2)cc1 | inactive
27 | CCN(CC)C(=O)c1nc[nH]c1C(=O)N(C)Cc1ccccc1 | inactive
28 | O=C(CNC(=O)c1ccccc1Br)NNC(=O)c1cccs1 | inactive
29 | COC(=O)Cc1ccc(OC(=O)C2CCN(S(=O)(=O)c3ccc(OC)c(OC)c3)CC2)cc1 | inactive
30 | COc1ccc(C(=O)Nc2nc(-c3ccc(S(=O)(=O)N4CCOCC4)cc3)cs2)cc1 | inactive
31 | CCC(=O)Nc1ccc(-c2ccc(N3CCCCC3)nn2)cc1 | 2240 nM (active)
32 | c1ccc(CCc2nc(-c3ccncc3)no2)cc1 | inactive
33 | Cc1ccc(-n2ncc3c(Nc4cccc(C(=O)O)c4)ncnc32)cc1 | 794 nM (active)
34 | O=C(NCCc1ccccc1)c1ccc2c(c1)N(Cc1ccccc1)CCS2 | inactive
35 | COc1ccccc1N1CCN(C(=O)C2Cc3ccccc3CN2C(=O)c2ccco2)CC1 (stereo not drawn) | inactive
36 | CN(CCOc1ccccc1)C(=O)c1cc(-c2ccco2)nc2ccccc12 | inactive
37 | CCOC(=O)Cc1csc(SCC(=O)Nc2ccc(C)cc2F)n1 | inactive
38 | O=C(O)c1cccc(N=NN2CCCCCC2)c1 | 100 nM (active)
39 | CCOc1ccc(S(=O)(=O)N2CCC(C(=O)NCC(=O)Nc3cccc(Cl)c3C)CC2)cc1 | inactive
40 | S=C(NNC(=S)NC1CC2C=CC1C2)NC1CC2C=CC1C2 (stereo not drawn) | inactive
41 | O=C(N/N=C/c1ccco1)c1csc2c1CCCC2 | inactive
42 | CNS(=O)(=O)c1ccc(NC(=O)Nc2ccc3c(c2)OCO3)cc1 | 2510 nM (active)
43 | O=C(N/N=C/c1cccc([N+](=O)[O-])c1)C1CC(=O)N(c2ccc(Br)cc2)C1 (stereo not drawn) | inactive
44 | CC(=O)c1ccc(OC(=O)N2CCOCC2)cc1 | inactive

Row | SMILES | Potency
45 | O=C(Nc1cccc2cccnc12)c1cccc(Cl)c1 | inactive
46 | COc1ccccc1-n1cnc2cc(C(=O)NCC3CCCO3)ccc21 (stereo not drawn) | inactive
47 | COc1cccc(C(=O)OCC(=O)c2[nH]c(C)c(C(C)=O)c2C)c1 | inactive
48 | Cc1cccc(NC(=O)CN2CCN(CC(=O)NCC3(N4CCCCC4)CCCCC3)CC2)c1C | inactive
49 | COc1ccc(Cc2nc3ccc(C(=O)NCC4CCOCC4)cc3o2)cc1OC | inactive
50 | CCOC(=O)c1cc(-c2ccccc2C)n(Cc2cc(C)no2)n1 | inactive
51 | O=C1CC[C@H](O)CCN1[C@H](CSc1ccc(Br)cc1)Cc1ccccc1 | inactive
52 | COc1ccc(S(=O)(=O)N2CCOCC2)cc1NC(=O)Cc1c(F)cccc1Cl | inactive
53 | O=C(NC1=NCCS1)[C@H](Cc1ccccc1)N1C(=O)c2ccccc2C1=O | inactive
54 | Cc1cccc(-n2ncc(Cl)c(Cl)c2=O)c1 | inactive
55 | Nc1[nH][nH]c(=O)c1N=Nc1ccc2c(c1)OCO2 | 2820 nM (active)
56 | CCc1c(C)nc2cc(C)[nH]n2c1=O | inactive
57 | CC1CCCN(C(=O)c2cc(-c3ccco3)nc3ccccc23)C1 (stereo not drawn) | inactive
58 | NC(=O)COC(=O)c1sc2cc(F)ccc2c1Cl | inactive
59 | CCN(CC)S(=O)(=O)c1ccc(OC)c(NC(=O)CCc2c(C)noc2C)c1 | inactive
60 | Cc1ccc(SCC(=O)c2cc(C)c(OC(=S)N(C)C)c(C)c2)cc1 | 2510 nM (active)
61 | O=C1N/C(=N\N=C\c2ccco2)SC1Cc1ccc(F)cc1 (stereo not drawn) | inactive
62 | O=C(Nc1ccon1)c1sc2ccccc2c1Cl | 3980 nM (active)
63 | Cc1ccc(Oc2cnn(-c3ccccc3)c(=O)c2Br)cc1 | inactive
64 | COc1cccc(-c2ccc3c(c2)S(=O)(=O)c2cccc(C(=O)O)c2C3=O)c1OC | inactive
65 | CCC(=O)NC(=S)Nc1ccc(NC(=O)c2ccco2)c(Cl)c1 | inactive
66 | COc1cc(/C=N/O)ccc1OCc1ccc([N+](=O)[O-])cc1 | 2510 nM (active)

Row | SMILES | Potency
67 | COc1ccc([C@H]2CC(=O)C=C(/C=C/c3ccccc3)C2)cc1 | inactive
68 | O=c1c2ccccc2ncn1/N=C/c1ccccc1 | 1000 nM (active)
69 | CN(Cc1ccccc1)C(=O)CSc1nc2ccccc2[nH]1 | inactive
70 | Cc1ccc(NC(=O)CNCc2ccccn2)cc1S(=O)(=O)N(C)C | inactive
71 | O=C(CCc1ccccc1Cl)Nc1ccc(S(=O)(=O)Nc2nccs2)cc1 | inactive
72 | Cc1ccc(Cc2nc(-c3cccc(C)c3)no2)cc1 | 2820 nM (active)
73 | CC(C)CNC(=O)C(=O)NCc1ccccc1 | inactive
74 | CCCN(CC(=O)NC(=O)NC1CCCCC1)CC(=O)Nc1cc(Cl)ccc1Cl | inactive
75 | Cc1sc2ncnc(N3CCC(C(=O)Nc4ccc(F)cc4Cl)CC3)c2c1C | inactive
76 | O=S(=O)(c1cccs1)N1CCN(CCOc2ccccc2)CC1 | inactive
77 | COc1ccccc1S(=O)(=O)NCc1ccc(C(=O)N(C)Cc2ccc(F)cc2)cc1 | inactive
78 | CCOC(=O)c1c(CNCc2ccccc2F)c2sc(C)cc2n1C | inactive
79 | Cn1nc(-c2ccccc2)c(-c2nc(-c3ccc(Cl)cc3)no2)c1Cl | inactive
80 | COc1cc(C(c2c(NC(=O)c3ccco3)sc(C)c2C)N2CCOCC2)cc(OC)c1OC (stereo not drawn) | inactive
81 | CC(=O)Nc1ccc(NC(=O)C(NS(=O)(=O)c2ccc3c(c2)OCCO3)C(C)C)cc1 (stereo not drawn) | inactive
82 | Cc1nc(N)sc1N=Nc1c(C)n(C)n(-c2ccccc2)c1=O | inactive
83 | CCN(CC(=O)Nc1c(F)cccc1F)C(=O)c1cnc(C)cn1 | inactive
84 | Cc1nnc(SCc2nc3ccccc3nc2C)s1 | inactive
85 | Cc1cc(C)cc(OCC(=O)Nc2ccc(N3CCOCC3)cc2N2CCOCC2)c1 | inactive
86 | O=C(Nc1ccc2c(c1)OCCO2)c1cnccn1 | 2820 nM (active)
87 | CC(=O)c1ccc(N2Cc3ccccc3C2)cc1 | 2510 nM (active)
88 | CCN(c1ccccc1)S(=O)(=O)c1cc(C(=O)NCc2ccccn2)ccc1C | inactive

Row | SMILES | Potency
89 | Cc1ccc(SCCC(=O)NC(C(C)C)C(C)C)cc1 | inactive
90 | O=C(CN1CCN(C2CCS(=O)(=O)C2)CC1)N1N=C(c2ccc(Cl)cc2)CC1c1ccco1 (stereo not drawn) | inactive
91 | COc1ccc(NC(=O)CC2COc3ccccc3O2)c(OC)c1 (stereo not drawn) | inactive
92 | COc1ccc(/C=N/OCc2ccccc2C#N)c(OC)c1 | 3980 nM (active)
93 | CC(=O)C1(C)N(O)C(C)(C)C(c2cccs2)=[N+]1[O-] (stereo not drawn) | 100 nM (active)
94 | O=C(CSC(=S)N1CCCCC1)c1c(F)cccc1F | 1120 nM (active)
95 | COc1ccccc1N1CC(C(=O)NCCN2C(=O)S/C(=C\c3cccnc3)C2=O)CC1=O (stereo not drawn) | inactive
96 | COc1ccc(N2CCN(C(=O)c3ccc4c(Cl)c5c(nc4c3)CCCC5)CC2)cc1 | inactive
97 | COc1ccc(/C=N/Nc2ccccc2C(=O)O)cc1 | 89.1 nM (active)
98 | Cc1ccc(C(=O)Nc2nnc(-c3cccs3)s2)cc1C | 4470 nM (active)
99 | CN(CC(=O)Nc1c(Cl)cccc1Cl)C(=O)CC1OC(=O)c2ccccc21 (stereo not drawn) | inactive
100 | COC(=O)c1cc(OC)c(OC)cc1NC(=O)CSc1ccc(C)cc1 | inactive
101 | Cc1cc(C)cc(-c2nnc(SCC(=O)NC3CC3)o2)c1 | inactive
102 | C/C(=N/NC(=O)C1COc2ccccc2O1)c1ccco1 (stereo not drawn) | inactive
103 | O=C(Nc1cccc(F)c1)NC1CCCc2ccccc21 (stereo not drawn) | inactive
104 | CC(=O)c1cc(C#N)c(SCC(=O)C(C)(C)C)nc1C | 3160 nM (active)
105 | COCc1nnc(NC(=O)c2ccc3c(c2)OCO3)s1 | 2820 nM (active)
106 | COc1ccc(-n2ncc3c(N4CCCc5ccccc54)ncnc32)cc1 | 501 nM (active)
107 | Cc1sc2ncnc(SCC(=O)Nc3ccc(CN4CCCC4)cc3)c2c1C | inactive
108 | CN(C(=O)COc1ncnc2c1cnn2-c1ccccc1)C1CCCCC1 | inactive
